Drawing on article PMC11062922 (Nature Chemical Biology, 2023), this text covers potency estimated from few doses for 17 molecules.

Where two headings read alike, the source gives them in different places.

Holding throughout (set-up): species or system human, MV4-11 + K-562 + COLO205 + SK-N-BE2 + OVCAR-8
One assay deals with MAPK14. Particulars: read-out: apparent Kd, n = 1.
The next assay concerns JAK2. Particulars: read-out: apparent Kd, n = 1.
The next assay relates to AURKB. Particulars: read-out: apparent Kd, n = 1.
For the next assay, the system named is DDR2. Particulars: read-out: apparent Kd, n = 1.
A further assay deals with BMPR1B. Particulars: read-out: apparent Kd, n = 1.
Another assay concerns EPHB1. Particulars: read-out: apparent Kd, n = 1.
The test system of a further assay is EPHB6. Particulars: read-out: apparent Kd, n = 1.
For the next assay, the system named is TGFBR1. Particulars: read-out: apparent Kd, n = 1.
The next assay concerns PRKD2. Particulars: read-out: apparent Kd, n = 1.
A further assay relates to EPHA5. Particulars: read-out: apparent Kd, n = 1.
The next assay has as its system TNK2. Particulars: read-out: apparent Kd, n = 1.
The subject of the next assay is FLT4. Particulars: read-out: apparent Kd, compound concentrations: 100 nM and 1000 nM (sheet 'Samples'), n = 1.
In the next assay the test system is PLK4. Particulars: read-out: apparent Kd, n = 1.
The subject of the next assay is PRKD3. Particulars: read-out: apparent Kd; compound concentrations: 100 nM and 1000 nM (sheet 'Samples'), CATDS: 7.3913708056946199E-3; n = 1.
In a further assay the test system is AKT1. Particulars: read-out: apparent Kd; compound concentrations:100 nM and 1000 nM (sheet 'Samples'); n = 1.
Another assay relates to AKT2. Particulars: read-out: apparent Kd; compound concentrations:100 nM and 1000 nM (sheet 'Samples'); n = 1.
The subject of a further assay is RIOK2. Particulars: read-out: apparent Kd; compound concentrations:100 nM and 1000 nM (sheet 'Samples'); n = 1.
The mark [1] stands for this setting: compound concentrations:100 nM and 1000 nM (sheet 'Samples').

Take `COc1ccc(-n2cnc3c(N)ncnc32)cc1` [SKF-97236]: in the assay with MAPK14 (compound concentrations: 100 nM and 1000 nM (sheet 'Samples'), CATDS: 0.140639496900372), the potency estimated from few doses is 1390 nM.
Regarding `O=C1N=C(NCCc2cccc(Cl)c2)S/C1=C\c1ccc2ncccc2c1` [RO4509201-000], the potency estimated from few doses with JAK2 (compound concentrations: 100 nM and 1000 nM (sheet 'Samples'), CATDS: 7.2632093710390006E-2) was 736 nM.
`CCn1cc(-c2ccnc3[nH]c(-c4cccc(CN(C)C)c4)cc23)c(-c2ccc(NC(=O)N(C)C)cc2)n1` [GSK1070916]: the potency estimated from few doses was 594 nM in the assay with AURKB (setting [1]) and 1830 nM in the assay with DDR2 (setting [1]).
Consider `COc1cc(Nc2ccnc3cc(-c4ccncc4)ccc23)cc(OC)c1OC.Cl` [GW494610A], for which the potency estimated from few doses with AURKB (compound concentrations: 100 nM and 1000 nM (sheet 'Samples'), CATDS: 5.7571781244095399E-2) was 90.3 nM; in the assay with BMPR1B (compound concentrations: 100 nM and 1000 nM (sheet 'Samples'), CATDS: 3.91672481095015E-2), 233 nM; in the assay with EPHB1 (compound concentrations: 100 nM and 1000 nM (sheet 'Samples'), CATDS: 2.3499572328162702E-2) it was 1250 nM; in the assay with EPHB6 (compound concentrations: 100 nM and 1000 nM (sheet 'Samples'), CATDS: 2.9510558776715799E-2), 536 nM; in the assay with TGFBR1 (compound concentrations: 100 nM and 1000 nM (sheet 'Samples'), CATDS: 2.6595956704932502E-2), 765 nM.
With `CNC1=NC(=O)/C(=C/c2ccc3ncccc3c2)S1` [RO4595949-000], the potency estimated from few doses is 790 nM with JAK2 (compound concentrations: 100 nM and 1000 nM (sheet 'Samples'), CATDS: 6.3201453255696996E-2); 1770 nM with PRKD2 (compound concentrations: 100 nM and 1000 nM (sheet 'Samples'), CATDS: 5.1323444817528999E-2).
As for `CCN(CC)CCOc1ccc(Nc2ncc3cc(-c4c(Cl)cccc4Cl)c(=O)n(C)c3n2)cc1` [SB-601273], the potency estimated from few doses is 239 nM in the assay on BMPR1B (setting [1]); 319 nM in the assay on DDR2 (setting [1]); 135 nM with EPHA5 (setting [1]); 10.6 nM with EPHB1 (setting [1]); 175 nM with EPHB6 (setting [1]); 678 nM in the assay on MAPK14 (setting [1]). Further, the values for the potency estimated from few doses in the assay on TGFBR1 (setting [1]) and with TNK2 (setting [1]) were 270 nM and 87.3 nM, respectively.
`O=C1N=C(NCc2cccs2)SC1Cc1ccc2ncccc2c1` (stereo not drawn) [RO4629078-000]: the potency estimated from few doses is 1200 nM in the assay with AURKB (compound concentrations: 100 nM and 1000 nM (sheet 'Samples'), CATDS: 8.1625100314479202E-3); 259 nM in the assay with EPHA5 (compound concentrations: 100 nM and 1000 nM (sheet 'Samples'), CATDS: 1.5844356878219199E-2); 272 nM in the assay with EPHB1 (compound concentrations: 100 nM and 1000 nM (sheet 'Samples'), CATDS: 1.5393002457868701E-2); 389 nM in the assay with FLT4 (CATDS: 1.2746443799933199E-2); 254 nM in the assay on PLK4 (compound concentrations: 100 nM and 1000 nM (sheet 'Samples'), CATDS: 1.60355035004788E-2); 2110 nM in the assay on PRKD2 (compound concentrations: 100 nM and 1000 nM (sheet 'Samples'), CATDS: 7.0804860166384202E-3). Also, the potency estimated from few doses in the assay on PRKD3 is 1750 nM; in the assay with TNK2 (compound concentrations: 100 nM and 1000 nM (sheet 'Samples'), CATDS: 1.95530569334194E-2), 183 nM.
On to `NS(=O)(=O)CCc1cccc(Nc2nccc(-c3c(-c4cccc(NC(=O)c5c(F)cccc5F)c4)nn4ccccc34)n2)c1` [GSK336735A], for which, in the assay with AURKB (compound concentrations: 100 nM and 1000 nM (sheet 'Samples'), CATDS: 5.6735057475689701E-2), the potency estimated from few doses was 1260 nM.
As to `CN(C)Cc1ccc(-c2ccc3c(Nc4ccc(Oc5ccccn5)cc4)ccnc3c2)o1` [GW567148X], the potency estimated from few doses with AURKB (compound concentrations: 100 nM and 1000 nM (sheet 'Samples'), CATDS: 1.8860841823088701E-2) was 1200 nM; in the assay with EPHA5 (compound concentrations: 100 nM and 1000 nM (sheet 'Samples'), CATDS: 2.06539246385424E-2) it was 902 nM; in the assay with EPHB1 (compound concentrations: 100 nM and 1000 nM (sheet 'Samples'), CATDS: 2.01059548951249E-2), 977 nM; in the assay on EPHB6 (compound concentrations: 100 nM and 1000 nM (sheet 'Samples'), CATDS: 1.6574994682998501E-2), 1960 nM; in the assay with JAK2 (compound concentrations: 100 nM and 1000 nM (sheet 'Samples'), CATDS: 5.6320908598955097E-2), 121 nM; in the assay with PLK4 (compound concentrations: 100 nM and 1000 nM (sheet 'Samples'), CATDS: 1.8058867791982399E-2) it was 1390 nM. The potency estimated from few doses with TNK2 (compound concentrations: 100 nM and 1000 nM (sheet 'Samples'), CATDS: 2.9353794658715598E-2) is 386 nM.
On to `Nc1nc(N)c2nc(-c3ccccc3)[nH]c2n1` [SKF-12778], for which the potency estimated from few doses with AKT1 is 1480 nM; with AKT2, 1570 nM; in the assay on JAK2 (setting [1]), 66.2 nM; with MAPK14 (setting [1]) it was 973 nM; with RIOK2, 1620 nM.
Take `Cn1cc(-c2ccc3c(c2)CCN3C(=O)Cc2cccc(Cl)c2)c2c(N)ncnc21` [GSK2606590A]: the potency estimated from few doses in the assay with AURKB (compound concentrations: 100 nM and 1000 nM (sheet 'Samples'), CATDS: 0.34532909823612901) was 968 nM.
As to `Cc1cc(O)cc(C)c1/C=C/c1cncc(-c2nn[nH]n2)c1.Cl` [GW441806A], the potency estimated from few doses in the assay with EPHB6 (compound concentrations: 100 nM and 1000 nM (sheet 'Samples'), CATDS: 4.3077369875392603E-2) is 1670 nM; in the assay with JAK2 (compound concentrations: 100 nM and 1000 nM (sheet 'Samples'), CATDS: 7.0798034106367105E-2), 387 nM.
For `COc1cc2ncn(-c3cc(OCCCc4ccccc4)c(C(N)=O)s3)c2cc1OC` [GSK205189A], the potency estimated from few doses in the assay on EPHA5 (setting [1]) is 720 nM; with EPHB1 (setting [1]), 958 nM; with PLK4 (setting [1]), 1240 nM; in the assay on TNK2 (setting [1]), 48.2 nM.
As to `Fc1ccc(-c2c(-c3ccncc3)[nH]c3nccnc23)cc1` [RO1155697-000], the potency estimated from few doses is 886 nM in the assay with DDR2 (setting [1]); 449 nM in the assay with MAPK14 (compound concentrations: 100 nM and 1000 nM (sheet 'Samples'), CATDS: 5.8125054995699497E-2); 962 nM in the assay with PRKD2 (setting [1]); 1950 nM in the assay on TGFBR1 (setting [1]).
With `COc1cccc(-c2c[nH]c3c(N/N=C/c4ccncc4)ncnc23)c1` [GW814408X], the potency estimated from few doses in the assay with BMPR1B (setting [1]) is 612 nM.
Turning to `CN1CCN(c2ccc(Nc3nc(N)c(C(=O)c4ccc5c(c4)OCCO5)s3)cc2)CC1` [RO0505124-000], in the assay with JAK2 (compound concentrations: 100 nM and 1000 nM (sheet 'Samples'), CATDS: 0.61009142123011895), the potency estimated from few doses was 50.1 nM.
On to `CNC(=O)c1ccccc1Nc1nc(Nc2cccc(CS(C)(=O)=O)c2)ncc1C.O=CO` [GSK1520489A], for which the potency estimated from few doses is 22.6 nM with AURKB (compound concentrations: 100 nM and 1000 nM (sheet 'Samples'), CATDS: 5.1121534714452903E-2); 288 nM in the assay on BMPR1B (compound concentrations: 100 nM and 1000 nM (sheet 'Samples'), CATDS: 1.50633752553141E-2); 443 nM in the assay with DDR2 (compound concentrations: 100 nM and 1000 nM (sheet 'Samples'), CATDS: 1.3086276372357399E-2); 127 nM in the assay on FLT4 (CATDS: 2.0677135389333402E-2); 917 nM in the assay with JAK2 (compound concentrations: 100 nM and 1000 nM (sheet 'Samples'), CATDS: 1.0777709602795499E-2); 19.3 nM with PLK4 (compound concentrations: 100 nM and 1000 nM (sheet 'Samples'), CATDS: 5.6526690593712202E-2). For the same molecule, the potency estimated from few doses in the assay with TGFBR1 (compound concentrations: 100 nM and 1000 nM (sheet 'Samples'), CATDS: 9.4696036955239198E-3) is 1790 nM.
